Inconclusive results are not listed. A number with no mark means an inactive call. Activity calls are given as the source filed them. Calls come from the whole dose curve; as a rule, active = well fitted activation curve with a large enough effect; inconclusive = small, poorly fitted or top-dose-only effect; inactive = flat fitted curve, though single readings scatter.
Assay: qHTS for Inhibitors of Cell Surface uPA Generation: Confirmatory Assay for Cherry-picked Compounds; for inhibition: 0% is about no effect
Conditions: cell surface uPA activity generation, qHTS confirmation; series mostly up to 115 µM; inhibition: at the top concentration
Procedure, shortened: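 RAW 264.7 cells at 4000/well, incubated overnight, then treated with compounds. After 24 h at 37 C, viability was read by ATPlite luminescence. An increase in signal indicates blocked uPA-dependent LF entry.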
Potency is the fitted concentration of half-maximal effect.

Compared with `Cc1nc(NC(=O)COC(=O)CCc2ccccc2)c(Cl)cc1Cl`, `O=C(COC(=O)C1CC2C=CC1C2)NCc1ccccc1Cl` (centres undefined) is higher in “inhibition” value: -3.77% for the first, 1.24% for the second.

Compared with `COc1cc(/C=N/NC(=O)c2ccncc2)ccc1O`, `CC(=O)n1cc(/C=N/NC(=O)c2ccc([N+](=O)[O-])cc2)c2ccccc21` is lower in “inhibition” value: 1.09% for the first, -2.83% for the second.

Going from `NC(=O)c1ccccc1NC(=O)CC12CC3CC(CC(C3)C1)C2` to `CN(C)S(=O)(=O)c1ccc(NC(=O)COC(=O)CC2CC3CCC2C3)cc1` (centres undefined), the “inhibition” value rises from -2.57% to 0.968%.

First: CS(=O)(=O)N1CCC(C(=O)Nc2ccccc2)CC1
Second: CCN(c1ccccc1)S(=O)(=O)c1ccc(NC(=O)c2ccco2)cc1
The “inhibition” value of the first is higher: -0.392% for the first, -2.76% for the second.

Going from `O=C(O)c1cc(N=Nc2c(O)[nH]c3ccc([N+](=O)[O-])cc23)ccc1Cl` to `O=C(Nc1c(C(=O)O)oc2ccc(Br)cc12)c1ccccc1`, the “inhibition” value falls from -0.969% to -3.83%.

Going from `COc1ccc(C(=O)NC(=S)Nc2ccc(NC(=O)c3ccco3)cc2)cc1[N+](=O)[O-]` to `O=C(NCc1ccco1)/C(=C\c1cccs1)NC(=O)c1ccccc1`, the “inhibition” value falls from 0.844% to -0.346%.

Going from `Cc1ccc(NC(=O)CSc2nncn2N)cc1C` to `Cc1ccccc1-c1nnc(SCC(=O)NCC2CCCO2)o1` (centres undefined), the “inhibition” value falls from 2.68% to 0.306%.

Going from `CC(=O)c1cccc(NC(=O)N2C3CCC2CC(O)(c2cccnc2)C3)c1` (centres undefined) to `C/C(=N\NC(=O)c1ccccc1)c1c(C)[nH]n(-c2ccccc2)c1=O`, the “inhibition” value falls from 0.799% to -3.44%.

Going from `Cc1ccc(NC(=O)CS(=O)Cc2nc(-c3ccc(C)cc3)oc2C)cc1` (centres undefined) to `CCOc1ccc(NC(=S)N2CCC(c3ccc(C)cc3)C2)cc1` (centres undefined), the “inhibition” value falls from -2.57% to -2.73%.

Going from `C=C(C(=O)O)C1CCC2(C)CCCC(C)(O)C2C1` (centres undefined) to `CC1Cc2nc(SCC(=O)N3CCCC3)n(C)c(=O)c2S1` (centres undefined), the “inhibition” value falls from -1.14% to -3.28%.

Compared with `Cc1ccc(C)c(-c2ccc(=O)n(Cc3c(F)cccc3Cl)n2)c1`, `CCOC(=O)Cn1c(=O)cc(C)c2cccc(C)c21` is higher in “inhibition” value: -3.64% for the first, 6.99% for the second.

Going from `CCOc1cc(C(=S)N2CCOCC2)ccc1OC(=O)c1cccc(C)c1` to `Cc1noc(C)c1COc1ccc(C(=O)O)cc1`, the “inhibition” value rises from -3.23% to -1.22%.

First: O=C(CSc1nncs1)NC(=O)NCc1ccco1
Second: O=C(N/N=C/c1cccs1)c1ccco1
The “inhibition” value of the first is lower: -3.16% for the first, -2.33% for the second.

Going from `CN1CCN(C2=Nc3ccccc3Oc3ccc(Cl)cc32)CC1` to `COc1ccc(CN2CCN(Cc3ccc(C(F)(F)F)cc3)CC2)cc1`, the “inhibition” value falls from 0.247% to -2.64%.

Going from `CC(=O)Nc1ccc(OS(=O)(=O)c2c(C)cc(C)cc2C)cc1` to `COc1ccc(C(=O)NCC(=O)N/N=C/c2c(C)[nH]c3ccccc23)cc1`, the “inhibition” value rises from -3.5% to 0.686%.

Going from `Cc1ccc(OCc2cc(C(=O)N(C)Cc3cc(C4CC4)n[nH]3)no2)cc1C` to `Cc1cc(C)n(-c2cc(C(=O)O)cc(C(=O)O)c2)n1`, the “inhibition” value rises from -3.14% to -1.53%.

Going from `CCCc1nc2c(=O)n(C)c(=O)[nH]c2n1CCC` to `CCn1c(SC(C)C(=O)NC2CCCC2)nc2cc(S(N)(=O)=O)ccc21` (centres undefined), the “inhibition” value rises from 1.04% to 6.22%.

Compared with `O=C(CSc1nnnn1-c1cccc(F)c1)Nc1nc2ccccc2s1`, `Cc1ccc(S(=O)(=O)NNC(=O)c2ccc(F)cc2)cc1` is lower in “inhibition” value: 0.878% for the first, 0.277% for the second.

Compared with `CCCCOc1ccc(S(=O)(=O)N2CCCCC2)cc1`, `CC(NC(=O)NC1CCCCC1)C(c1cccs1)N1CCN(C)CC1` (centres undefined) is higher in “inhibition” value: -1.94% for the first, 1.87% for the second.

For `COc1ccc(NS(=O)(=O)c2cccc(C(=O)NCc3ccccc3CN3CCCC3)c2)cc1`, the Potency was 7.36 µM (active).

Reference: PubChem BioAssay AID720519 (National Center for Advancing Translational Sciences (NCATS), 2013)
